Measurements taken from the supplement of paper PMC12494721.
Where a name gives a salt, the structure may show the parent alone.

What follows are molecules tested on Klebsiella aerogenes DSM 30053 (assay: fold change of Histamine concentration vs plate DMSO controls (fold change (ratio)); higher = more amine produced, active = hit call of the paper (significant change in both replicates, either direction)). Conditions: incubation time: 27 h, anaerobic, 37 °C;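 for the amine columns active = adjusted P below 0.05 in both replicates with a change the same way and a mean fold change under 0.8 or over 1.25; inactive = the rest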.
Outline: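 Anaerobic mGAM cultures of four gut bacterial strains were grown at 37 °C for 27 h in 80 µL wells, starting at OD 0.1 before 1:1 dilution. Compounds were at 20 µM final (sweeteners 50 µM). Whole cultures were extracted with cold acetonitrile/methanol containing 0.1% formic acid and centrifuged. Amines were quantified by LC–triple-quadrupole MS (dynamic MRM) against external calibration curves and drift-corrected within batch. Each value is the fold change versus plate DMSO controls, averaged over 2 biological replicates.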

Fold change of Histamine concentration, inactive:
CCNC(=O)CCC/C=C\C[C@@H]1[C@@H](/C=C/[C@@H](O)CCc2ccccc2)[C@H](O)C[C@@H]1O [Bimatoprost] (20 µM) 1.05
CN(Cc1ccc(C(C)(C)C)cc1)Cc1cccc2ccccc12 [Butenafine hydrochloride] (20 µM) 1.11
CN1CCC(OC(c2ccccc2)c2ccccc2)CC1 [Diphenylpyraline hydrochloride] (20 µM) 1.05
c1ccc2cc3c(ccc4ccccc43)cc2c1 [Benz[a]anthracene] (20 µM) 1.07
CC1=C(C(=O)O)N2C(=O)[C@@H](NC(=O)[C@H](N)c3ccccc3)[C@H]2SC1 [Cephalexin monohydrate] (20 µM) 1.03
CNc1ncnc2c1ncn2[C@@H]1O[C@H](CO)[C@@H](O)[C@H]1O [N6-methyladenosine] (20 µM) 1.03
Cn1nnc2c(C(N)=O)ncn2c1=O [Temozolomide] (20 µM) 0.956
CN[C@@H]1[C@H](O[C@H]2[C@H](O[C@H]3[C@H](O)[C@@H](O)[C@H](N=C(N)N)[C@@H](O)[C@@H]3N=C(N)N)O[C@@H](C)[C@]2(O)C=O)O[C@@H](CO)[C@H](O)[C@H]1O [Streptomycin sulfate] (20 µM) 0.988
CC(C)Oc1ccc2c(=O)c(-c3ccccc3)coc2c1 [Ipriflavone] (20 µM) 1
CC[C@@H]1C(=O)OC[C@@H]1Cc1cncn1C [Pilocarpine nitrate] (20 µM) 0.95
